PubChem BioAssay AID1224860 (National Center for Advancing Translational Sciences (NCATS), 2016)
Records with an inconclusive call do not appear. A call without a number means that no potency is given here. The source made the active and inactive calls. Calls follow the shape of the dose curve; as a rule, active = well fitted cell-killing curve with a large enough effect; inconclusive = small, poorly fitted or top-dose-only effect; inactive = flat fitted curve, though single readings scatter.

Assay: Compound cytotoxicity measured by an ATP content assay as a counter-screen for lead compounds in human iPSC derived neural progenitor cells (hNPCs)
Details: human iPSC-derived NPC viability, ATP luminescence; series mostly up to 46.1 µM
Method in brief: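 hNPCs (human iPSC-derived) seeded 16–20 h, then exposed to compound for 6, 24 or 72 h at 37 C. ATP-content luminescence read after 10 min at room temperature; cytotoxicity expressed as percent inhibition of viability.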

SMILES	Potency
O=C1C(Cl)=C(NCCN2CCOCC2)C(=O)c2ncccc21	1.73 µM (active)
CCCCCCCCCCCC(=O)[O][Sn]([CH2]CCC)([CH2]CCC)[O]C(=O)CCCCCCCCCCC	inactive
O=S(=O)(O)CCSSCCS(=O)(=O)O	inactive
Nc1ncnc2c1ncn2[C@@H]1O[C@@H](CO)[C@H](O)[C@H]1O	inactive
CC1(C)Cc2c(sc(NC(=S)NC(=O)c3ccccc3)c2C(=O)O)CO1	inactive
Nc1ccc2c(c1)CN1C(=O)c3ccccc3C1=N2	6.73 µM (active)
CC(C(=O)O)c1ccc(-c2ccccc2)c(F)c1 (stereo unspecified)	inactive
CS(=O)(=O)c1ccc(-c2cn3ccccc3n2)cc1	7.74 µM (active)
O=C(Nc1cc2cc[nH]c2cn1)c1ccccc1	0.346 µM (active)
CO[C@H]1C(=O)[C@]2(C)[C@@H](OC)C[C@H]3OC[C@@]3(OC(C)=O)[C@H]2[C@H](OC(=O)c2ccccc2)[C@]2(O)C[C@H](OC(=O)[C@H](O)[C@@H](NC(=O)OC(C)(C)C)c3ccccc3)C(C)=C1C2(C)C	inactive
C[C@@H]1CCN(C(=O)CC#N)C[C@H]1N(C)c1ncnc2[nH]ccc12	inactive
CCOCCOC(=O)/C=C/c1ccc(OC)cc1	inactive
CC(C(=O)O)c1ccc2c(c1)[nH]c1ccc(Cl)cc12 (stereo unspecified)	inactive
CN(C)c1cc(NC(=O)CNC(C)(C)C)c(O)c2c1C[C@@H]1C[C@H]3[C@H](N(C)C)C(=O)C(C(N)=O)=C(O)[C@@]3(O)C(=O)C1=C2O	inactive
CCC(C)SSc1ncc[nH]1 (stereo unspecified)	19.5 µM (active)
COc1ccc(-c2cc(=S)ss2)cc1	inactive
